In PubChem BioAssay one finds composite z-score and z-score data, which are given here for five compounds.

Calls of active or inactive are those of the source. Unless noted, the rule behind the calls is not given here.

Assay [1] in a line: compounds binding Alexa647 anti-His antibody – biochemical, small-molecule microarray, 635 nm fluorescence, artefact control for SMM control protein annotation, primary screen (AID 1128).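 Note: score merges feature fluorescence with signal-to-noise for each printed compound spot.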 The following applies: higher = more signal.
Assay [2] has as its system Human papillomavirus type 1a E7 protein (residues 1-88). In words: HPV1a E7 small-molecule binders, primary screen, biochemical, small-molecule microarray, residues 1-88, 635 nm (AID 1129). The following applies: small-molecule microarray binding, fluorescence 635 nm; higher = more signal.
Assay [3] has as its target Focal adhesion kinase 1 (Homo sapiens) (UniProt Q05397). In words: PTK2 protein binding on printed compound slides – biochemical, small-molecule microarray, 635/667 nm fluorescence, BSA, DTT, primary screen (AID 1130).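 Note: composite of spot emission at 667 nm and signal to noise over triplicate slides.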 The following applies: 635 nm fluorescence, higher = more signal.
Assay [4] relates to Fibrinogen (Alexa647-labelled). The assay can be described thus: Alexa647-fibrinogen binding to printed small molecules – biochemical, small-molecule microarray, 635/667 nm fluorescence, artefact control for SMM control-protein annotation, profiling panel (AID 1131).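 Note: z-score merges 667 nm fluorescence with per-spot signal-to-noise over triplicate slides.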 The following applies: fibrinogen-A647 binding fluorescence, higher = more signal.
Assay [5] addresses Follistatin (Homo sapiens) (UniProt P19883). The assay can be described thus: FST protein binding to printed compounds – biochemical, small-molecule microarray, 635/667 nm fluorescence, primary screen (AID 1132). The note with it: 635 nm fluorescence, higher = more signal.
Assay [6] deals with Fibroblast growth factor 2 (Homo sapiens) (UniProt P09038). In words: basic fibroblast growth factor binding to printed compounds – biochemical, small-molecule microarray, 635/667 nm fluorescence, primary screen (AID 1133). The note with it: FGF2, fluorescence 635/667, higher = more signal.
Assay [7] in a line: JC-1 mitochondrial potential readout, lung cancer cells – cell-based, A549, JC-1 fluorescence, basal, 24 h, 100 nL, profiling panel (AID 1138).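 Note: A549 lung adenocarcinoma cells under basal conditions with no added stimulus; test concentration not given here.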 The following applies: higher = more signal.
The test system of assay [8] is Lefty1. In words: Lefty1 protein binding to printed compounds – biochemical, small-molecule microarray, 635/667 nm fluorescence, primary screen (AID 1139). The following applies: fluorescence 635/667, higher = more signal.
Assay [9] has as its system wheat germ agglutinin (Triticum aestivum), Alexa647-labelled. In words: Alexa647-WGA lectin binding to printed small molecules – biochemical, small-molecule microarray, 635/667 nm fluorescence, artefact control for SMM control-protein annotation, profiling panel (AID 1140).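 Note: score merges 667 nm feature emission with signal to noise over triplicate slides.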 The following applies: WGA-A647 binding, 635 nm fluorescence, higher = more signal.
Assay [10] has as its target Luciferin 4-monooxygenase (Photinus pyralis) (UniProt P08659). In words: inhibition of purified Photinus pyralis luciferase – biochemical, luminescence, purified enzyme, 2006 set, primary screen (AID 1141).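 Note: cell-free assay with purified firefly luciferase at 100 ng per well in PBS; test concentration not given here.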 The note with it: purified firefly luciferase, SteadyGlo luminescence, 30 min; higher = more signal, called active from +8 up or from −8 down.
The subject of assay [11] is Wnt5a (protein binding on small-molecule microarray). In words: small molecules binding Wnt5a protein – biophysical, small-molecule microarray, 635/667 nm fluorescence, primary screen (AID 1142).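 Note: fluorescence read at 667 nm with signal to noise per printed feature.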 The note with it: 635 nm fluorescence, higher = more signal.
Assay [12] can be described thus: ATP-based viability of Huh7 replicon cells – cell-based, CellTiter-Glo luminescence, basal, 48 h, cytotoxicity control for HCV replication inhibitor project, primary screen (AID 1143).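 Note: Huh7 hepatoma cells carrying a hepatitis C replication reporter with no stimulus; test concentration not given here.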 The following applies: higher = more signal, called active from +8 up or from −8 down.
A short description of assay [13]: Pseudomonas biofilm growth suppression – PAO1 strain, BacTiter-Glo luminescence, LB-PBS, primary screen (AID 1144). The following applies: P. aeruginosa PAO1 biofilm, 12 h, higher = more signal.
The nature of assay [14]: basal CRE-LacZ reporter activity in PC12 – cell-based, unstimulated, primary screen (AID 1145). The following applies: no forskolin, luminescence, 4.5 h, higher = more signal, called active from +8 up or from −8 down.
The nature of assay [15]: forskolin-driven CRE-LacZ activity in PC12 – cell-based, CRE-LacZ reporter, forskolin-stimulated, primary screen (AID 1146).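 Note: PC12 cells with 6xCRE LacZ reporter stimulated by forskolin 10 µM; beta-galactosidase reporter signal reflecting CREB driven transcription.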 The following applies: luminescence, 4.5 h, higher = more signal, called active from +8 up or from −8 down.
Assay [16] addresses Streptavidin (Streptomyces avidinii) (UniProt P22629). The assay can be described thus: compounds binding control protein streptavidin – biophysical, small-molecule microarray, 635/667 nm fluorescence, artefact control for SMM compound annotation, primary screen (AID 1147).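 Note: signal reflects streptavidin binding to arrayed compounds as a control protein.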 The note with it: higher = more signal.
A short description of assay [17]: probe aInhba binding on compound microarray – biochemical, small-molecule microarray, 635/667 nm fluorescence, primary screen (AID 1148).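 Note: score merges 667nm spot fluorescence with signal-to-noise for antibody binding to printed compounds.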 The following applies: higher = more signal.
Assay [18] deals with Torsin-1A (Homo sapiens) (UniProt O14656). The assay can be described thus: TOR1A wild-type binding on microarray – cell lysate, small-molecule microarray, lysate, 635/667 nm, primary screen (AID 1149). The following applies: COS7 hTOR1A-WT lysate, 635 nm fluorescence, higher = more signal.
Assay [19] has the same target. In words: torsin A mutant lysate binding on microarrays – cell lysate, small-molecule microarray, COS7 lysate, 635/667 nm fluorescence, primary screen (AID 1150).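 Note: score pools 667 nm emission and signal to noise measuring lysate protein binding.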 The note with it: COS7 hTOR1A mutant lysate, 635 nm fluorescence, higher = more signal.
Assay [20] relates to Sonic hedgehog protein (Shh). The assay can be described thus: Sonic hedgehog microarray binding compounds – biochemical, small-molecule microarray, 635/667 nm fluorescence, primary screen (AID 1151).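 Note: Shh protein binding to compounds spotted on small-molecule microarray slides; score combines spot fluorescence intensity with signal-to-noise across triplicate slides.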 The following applies: 635 nm fluorescence, higher = more signal.

Torsin-1A (Homo sapiens), sequence (O14656 whole entry, looked up): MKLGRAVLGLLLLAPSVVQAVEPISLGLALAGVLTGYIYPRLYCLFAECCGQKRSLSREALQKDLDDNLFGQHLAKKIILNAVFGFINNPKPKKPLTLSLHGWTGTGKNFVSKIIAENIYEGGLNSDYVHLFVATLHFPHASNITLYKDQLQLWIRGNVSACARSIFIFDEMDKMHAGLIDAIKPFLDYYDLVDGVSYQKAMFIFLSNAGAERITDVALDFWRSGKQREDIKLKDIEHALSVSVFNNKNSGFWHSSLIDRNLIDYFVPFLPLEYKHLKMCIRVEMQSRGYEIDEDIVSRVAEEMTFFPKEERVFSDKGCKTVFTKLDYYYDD
Streptavidin (Streptomyces avidinii), sequence (P22629 whole entry, looked up): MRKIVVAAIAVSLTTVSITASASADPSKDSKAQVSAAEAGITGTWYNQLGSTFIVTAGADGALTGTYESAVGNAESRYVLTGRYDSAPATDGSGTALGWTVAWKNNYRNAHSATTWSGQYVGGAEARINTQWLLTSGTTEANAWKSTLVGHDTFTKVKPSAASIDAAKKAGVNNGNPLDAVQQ
Focal adhesion kinase 1 (Homo sapiens), sequence (Q05397 whole entry, looked up): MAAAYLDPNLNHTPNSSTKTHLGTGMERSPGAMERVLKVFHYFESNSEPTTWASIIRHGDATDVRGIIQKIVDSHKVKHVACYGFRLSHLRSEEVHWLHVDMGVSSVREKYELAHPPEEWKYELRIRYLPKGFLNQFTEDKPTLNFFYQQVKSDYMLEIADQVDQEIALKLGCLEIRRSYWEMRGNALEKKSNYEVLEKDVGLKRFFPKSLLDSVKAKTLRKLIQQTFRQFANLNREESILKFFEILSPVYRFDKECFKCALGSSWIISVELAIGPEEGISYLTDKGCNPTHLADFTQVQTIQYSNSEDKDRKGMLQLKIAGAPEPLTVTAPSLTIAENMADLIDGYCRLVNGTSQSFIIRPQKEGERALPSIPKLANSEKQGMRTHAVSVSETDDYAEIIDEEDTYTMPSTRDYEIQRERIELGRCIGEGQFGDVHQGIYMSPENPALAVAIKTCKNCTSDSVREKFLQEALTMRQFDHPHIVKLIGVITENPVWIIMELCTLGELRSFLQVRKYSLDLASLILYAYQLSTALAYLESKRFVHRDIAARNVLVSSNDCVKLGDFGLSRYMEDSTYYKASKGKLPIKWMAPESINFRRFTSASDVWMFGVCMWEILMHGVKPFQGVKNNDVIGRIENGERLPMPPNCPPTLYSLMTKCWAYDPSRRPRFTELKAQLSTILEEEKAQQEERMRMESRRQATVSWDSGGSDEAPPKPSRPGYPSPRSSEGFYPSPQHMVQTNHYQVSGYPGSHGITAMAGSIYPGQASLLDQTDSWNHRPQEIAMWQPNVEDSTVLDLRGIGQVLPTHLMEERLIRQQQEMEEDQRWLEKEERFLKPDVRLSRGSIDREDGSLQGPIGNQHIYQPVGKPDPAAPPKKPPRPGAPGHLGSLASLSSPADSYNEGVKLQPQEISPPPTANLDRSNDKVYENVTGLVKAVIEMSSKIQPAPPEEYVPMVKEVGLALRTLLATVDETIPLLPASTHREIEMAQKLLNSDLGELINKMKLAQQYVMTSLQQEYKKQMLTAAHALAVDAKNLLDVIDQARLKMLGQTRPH
Luciferin 4-monooxygenase (Photinus pyralis), sequence (P08659 whole entry, looked up): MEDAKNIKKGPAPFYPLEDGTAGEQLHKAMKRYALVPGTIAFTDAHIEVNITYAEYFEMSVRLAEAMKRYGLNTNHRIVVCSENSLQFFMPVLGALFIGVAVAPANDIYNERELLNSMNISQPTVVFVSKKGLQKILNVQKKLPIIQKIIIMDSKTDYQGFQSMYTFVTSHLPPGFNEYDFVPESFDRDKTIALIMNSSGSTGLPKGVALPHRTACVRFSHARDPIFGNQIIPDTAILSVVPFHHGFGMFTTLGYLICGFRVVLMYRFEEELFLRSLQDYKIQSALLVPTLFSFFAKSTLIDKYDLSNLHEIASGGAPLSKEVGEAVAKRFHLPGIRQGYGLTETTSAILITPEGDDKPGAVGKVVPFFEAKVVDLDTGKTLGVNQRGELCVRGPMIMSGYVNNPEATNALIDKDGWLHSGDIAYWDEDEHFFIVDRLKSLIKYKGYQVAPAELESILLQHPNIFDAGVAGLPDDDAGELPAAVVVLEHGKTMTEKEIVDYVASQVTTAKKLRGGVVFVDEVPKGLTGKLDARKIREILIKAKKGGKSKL
Fibroblast growth factor 2 (Homo sapiens), sequence (P09038 whole entry, looked up): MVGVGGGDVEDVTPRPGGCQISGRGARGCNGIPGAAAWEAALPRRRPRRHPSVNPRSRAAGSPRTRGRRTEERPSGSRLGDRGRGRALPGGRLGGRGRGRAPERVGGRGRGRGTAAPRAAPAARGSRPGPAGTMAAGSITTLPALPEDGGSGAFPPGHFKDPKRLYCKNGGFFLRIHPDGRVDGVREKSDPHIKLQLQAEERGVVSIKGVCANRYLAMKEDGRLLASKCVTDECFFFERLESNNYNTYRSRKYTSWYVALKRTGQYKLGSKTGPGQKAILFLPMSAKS
Follistatin (Homo sapiens), sequence (P19883 whole entry, looked up): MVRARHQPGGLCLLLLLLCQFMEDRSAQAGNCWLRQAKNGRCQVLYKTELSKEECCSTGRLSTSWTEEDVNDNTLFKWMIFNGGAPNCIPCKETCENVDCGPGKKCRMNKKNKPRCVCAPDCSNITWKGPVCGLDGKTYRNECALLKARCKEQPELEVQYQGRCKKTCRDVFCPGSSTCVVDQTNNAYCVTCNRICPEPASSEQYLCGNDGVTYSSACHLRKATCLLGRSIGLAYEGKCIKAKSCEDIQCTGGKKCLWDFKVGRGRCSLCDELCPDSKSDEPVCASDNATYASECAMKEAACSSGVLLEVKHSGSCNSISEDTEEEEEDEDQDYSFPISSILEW

Consider `O=C1O[C@@H](c2ccccc2)[C@@H](c2ccccc2)N2[C@@H](c3ccc(OCCO)cc3)[C@]3(C(=O)Nc4ccc(C#CCCO)cc43)[C@@H](C(=O)N3CCCCCCC3)[C@H]12`, for which the composite z-score in [1] stood at 1.86; in assay [2], 1.17; in [3], 0.782; in assay [4] it was 0.965; in assay [5], 1.39; in assay [6], 0.585. The composite z-score in [8] stood at 1.56; in assay [9], 1.35; in assay [11], 0.825; in assay [16], 2.31; in assay [17] it was 1.75; in assay [18] it was 0.782. The composite z-score in assay [19] amounted to 1.31; in assay [20], 1.59. The z-score in assay [7] is -0.287; in assay [10], -1.62 (inactive); in assay [12], -1.11 (inactive); in assay [13] it was -0.928 (inactive); in assay [14], -0.168 (inactive); in assay [15] it was 0.0629 (inactive).

Take `CC(=O)OC[C@H]1O[C@H](CCON=C(C)CCN2CCc3nc(-c4ccccc4)c(-c4ccccc4)cc3C2)C=C[C@@H]1OC(C)=O`: the composite z-score in [1] is -0.437; in assay [2], 0.0723; in [3], 0.186; in assay [4], 0.476; in assay [5], 0.129; in assay [6], -0.138. For the same compound, the composite z-score was 0.172 in [8]; 0.563 in [9]; -0.192 in [11]; 0.316 in assay [16]; 0.156 in assay [17]; 0.0622 in assay [18]. Moreover, the values for the composite z-score in [19] and in assay [20] were 0.407 and 0.287, respectively. Moreover, the z-score is 1.15 in [7]; 0.938 (inactive) in assay [10]; -1.04 (inactive) in assay [12]; 0.23 (inactive) in assay [13]; 4.88 (inactive) in assay [14]; 0.0929 (inactive) in assay [15].

For `CC(C)CON=C1C[C@@H](O)[C@@H](O)[C@@H]2[C@@H]3C(=O)N([C@@H](C)c4ccccc4)C(=O)[C@@H]3CC[C@H]12`, the composite z-score in assay [1] was 0.728; in assay [2] it was 1.17; in [3], 0.657; in assay [4] it was 0.951; in assay [5] it was 0.755; in assay [6], 1.18. For the same compound, the composite z-score in assay [8] came out at 1.4; in [9] it was 0.122; in assay [11] it was 0.257; in [16], 0.528; in assay [17], 0.168; in assay [18] it was 0.466. The composite z-score turned out to be 0.477 in [19] and 1.58 in assay [20]. Also, the z-score in assay [7] was 1.24; in assay [10], 0.407 (inactive); in assay [12], -0.544 (inactive); in assay [13], 1.98 (inactive); in assay [14], -0.383 (inactive); in assay [15], -0.0095 (inactive).

For `C#CCCCON=C1C[C@@H](O)[C@@H](O)[C@@H]2[C@@H]3C(=O)N(Cc4ccccc4)C(=O)[C@@H]3CC[C@H]12`, the composite z-score is 0.0056 in [1]; 0.126 in assay [2]; 0.256 in assay [3]; -0.307 in assay [4]; 0.592 in assay [5]; 0.171 in assay [6]. Further, the composite z-score in assay [8] was 0.582; in assay [9] it was 0.253; in assay [11] it was 0.203; in assay [16], 0.0194; in assay [17] it was -0.209; in assay [18], 0.289. For the same compound, the composite z-score in assay [19] is -0.0292; in [20], 0.985. The z-score was -0.732 in [7]; 0.883 (inactive) in assay [10]; -3.22 (inactive) in assay [12]; -1.13 (inactive) in assay [13]; 0.793 (inactive) in assay [14]; -0.645 (inactive) in assay [15].

As for `CCN1C(=O)[C@H]2[C@H]3[C@H](O)[C@H](O)CC(=NO[C@@H]4O[C@H](CO)[C@@H](O)[C@H](O)[C@H]4O)[C@@H]3CC[C@H]2C1=O`, the composite z-score in [1] was -0.0636; in [2], -1.45; in [3], -0.41; in assay [4], -2.56; in assay [5], 0.477; in assay [6], 0.0724. In addition, the composite z-score in [8] was 0.232; in assay [9], 0.714; in assay [11], -0.215; in assay [16] it was -0.933; in assay [17], -0.249; in assay [18], 1.47. In addition, the composite z-score in assay [19] is -0.213; in assay [20], 0.365. Besides, the z-score in [7] is 0.459; in [10], -0.156 (inactive); in [12] it was 0.499 (inactive); in assay [13], 0.00567 (inactive); in assay [14] it was -0.925 (inactive); in assay [15] it was -0.951 (inactive).
